High-throughput results as filed in PubChem.
Shown is part of a subset that was picked to be rich in hits.
PNC inhibitor – inhibitors of perinucleolar compartment assembly. PC3M PTB-GFP, PNC prevalence imaging, 16 h; active compounds read low. activity change (PNC), negative = inhibition, % at 10 µM. AID 2417. 140,000 tested, 3.1% active;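 active means readout at or below -70, meaning at least 70% loss of cells showing the perinucleolar compartment, a nuclear body marking cancer cells; inconclusive means readout between -30 and a set limit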;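 further: plate controls were DMSO wells for no effect and camptothecin positive control wells for full effect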
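Read-out is percentage of cells bearing a perinucleolar compartment, from automated 20x imaging of fixed, Hoechst-stained PC3M PTB-GFP cells. Cells were seeded 4 h, then exposed 16 h to compound (23 nl of library stock) in duplicate plates.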
HttQ103 aggreg – mutant huntingtin aggregation inhibition; PC12 HttQ103-GFP aggregates, Acumen cytometry, 40 h; Potency, µM (titrated, usually from 46.1 µM), for inactives: at the highest dose activity change, negative = inhibition, usual class: inhibitors; 220,000 tested, 1.1% active; AID 1688; further: potency means the concentration at half of the fitted maximal effect; on the % scale 0 is the no-effect control and ±100 the full control effect; nearly all actives have a fitted effect of over 60% in size
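Huntingtin Q103 exon 1–GFP aggregates in induced PC12 cells (100 nM tebufenozide) were quantified by cytometry from lysates, with compounds dosed in titration.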
HTT cytoprotect – protects HTT-Q103 PC12 cells, measured by ATP. AID 1471. 230,000 tested, 0.14% active. Potency, µM (series often up to 56.4 µM), inactives show cytoprotection (ATP increase), usual class: activators. PC12 HTT-Q103 induced, cytoprotection, ATP luminescence, 40 h; further: potency means the concentration at half of the fitted maximal effect; % of control where 0% means no effect; nearly all actives have a fitted effect of over 45% in size
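PC12 cells stably carrying ecdysone-inducible Htt exon 1 (Q103)–GFP were induced with 100 nM tebufenozide (final) alongside library compounds in a dose series. Cytoprotection was scored as retained ATP by ATPlite luminescence.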
The depositor's hits bear a star; ? = inconclusive; . = no result shown; [ ] = remark or other dose. Unless noted, the call rests on the fitted dose curve; in most records, active means well fitted curve in the direction sought with a large enough effect; inconclusive means small, poorly fitted or top-dose-only effect, or another doubt; inactive means no such curve, though single readings can be large; an effect the other way counts as inactive or inconclusive.

SMILES	PNC inhibitor	HttQ103 aggreg	HTT cytoprotect
COc1ccccc1-c1noc(-c2ccccc2)n1	-6	0%	-21%[10 µM]
COC(=O)N1CCN(c2ccc(C)c(C)c2)CC1	.	-4%	?
O=C(OCC1COc2ccccc2O1)c1c(F)cccc1F (configuration not stated)	?	11%	-1%
Cc1onc(-c2c(Cl)cccc2Cl)c1C(=O)c1ccccc1	.	-3%[9.22 µM]	10%[10 µM]
CCOC(=O)N1CCC(c2cc(=O)n3[nH]c(-c4ccccc4)cc3n2)CC1	-5	12%	-9%[10 µM]
CCOC(=O)C1=C(C)C(c2cccc(Oc3ccccc3)c2)NC(=S)N1 (configuration not stated)	-12	?	.
CC(=O)c1ccc2c3c(ccc(O)c13)CC2	?	-16%	2%[10 µM]
c1ccc2c(NCCCN3CCOCC3)c3ccccc3nc2c1	.	-3%[9.22 µM]	-25%[10 µM]
COC1=C(Nc2ccc(OC)cc2)C(=O)c2ccccc2C1=O	36	13µM*	-15%[10 µM]
CCOC(=O)c1ccc(N=C2C(=S)N(c3ccc(C(=O)OCC)cc3)C(=N)N2/N=C/c2ccccc2)cc1	-86*	19%	8%[10 µM]
O=C(O)c1cccc(N(CCO)CCO)c1	.	4%[9.22 µM]	-9%[10 µM]
NNC(=O)c1ccc(N2CCc3ccccc32)c([N+](=O)[O-])c1	.	-9%	15%[10 µM]
Cc1cc(C)c2nc(C(F)(F)F)c(C#N)c(N)c2c1	20	5.6µM*	37%[10 µM]
COc1ccc(C2C(C(C)=O)=C(O)C(=O)N2c2nccs2)c(OC)c1 (configuration not stated)	.	-21%[9.22 µM]	-18%
CCOC(=O)c1ccc2nc(NC(C)=O)sc2c1	.	-7%	-82%
CCNC(=O)Cc1c(OC)ccc2cc(Br)ccc12	.	4%[9.22 µM]	-30%
CCN(CC)c1ccc2cc(C=O)c(=O)oc2c1	-5	0%	-26%
CCOC(=O)CNC=C(C(=O)OCC)C(=O)OCC	-96*	16%	21%[10 µM]
COc1ccccc1Nc1nc(NCc2ccco2)c2ccccc2n1	.	-23%[9.22 µM]	-2%[10 µM]
CCOC(=O)c1sc(=NC(=O)c2cccc(C)c2)n(C)c1C	.	-9%	-63%
CCOc1ccc(NC(=O)c2ccccc2CO)cc1	9	-4%	-39%
O=C(c1cccn2c(=O)c3cc(Cl)ccc3nc12)N1CCN(Cc2ccc3c(c2)OCO3)CC1	24	-35%	-12%[10 µM]
CC(C)Sc1nsc2nc(=O)c(/C=C3\C=Nc4ccccc43)c(N)n12	.	13%	-29%
O=C(Nc1cccnc1)c1cccs1	-100*	?	-20%
COc1ccccc1C/C(N)=N/OC(=O)c1cccc([N+](=O)[O-])c1C	33	6%	-16%[10 µM]
SMILES	PNC inhibitor	HttQ103 aggreg	HTT cytoprotect
O=C(COc1ncnc2ccc(Br)cc12)Nc1ccc(N2CCOCC2)cc1	16	-16%	-26%
CC(C)(C)c1nnc(N/N=C/c2cc(Br)ccc2O)n(N)c1=O	14	13µM*	-24%[10 µM]
O=C(Nc1cccnc1)c1ccc(NC(=O)c2ccco2)cc1	-23	4%	11%
COC(=O)c1cccc(NC(=O)CSc2nnc(COc3ccccc3)n2C)c1	-126*	7%	-9%[10 µM]
Cc1cccc(C(=O)NC(=S)N2CCc3ccccc3C2)c1	-82*	9%	.
O=C(Nc1ccc(NC(=O)C2CC2)nc1)c1cccs1	-107*	14%	0%
CCOC(=O)C1CCN(C(=O)c2cc3cc4cc(OC)ccc4nc3o2)CC1	4	1%	17%[10 µM]
COc1ccc(-n2cnc3cc(NC(=O)c4ccco4)ccc32)cc1	-20	-10%	-24%
COc1ccc(C2CC(=O)C3=C(C2)Nc2ncnn2C3c2ccccc2C)cc1 (configuration not stated)	35	-17%	-15%[0.074 µM]
COc1ccc(-c2nc3ccccc3s2)cc1NC(C)=O	.	-3%[9.22 µM]	-26%[1.9 µM]
O=[N+]([O-])c1ccc(Nc2nc3ccccc3s2)cc1	.	.	-2%[10 µM]
CN(C)S(=O)(=O)c1ccc(NC(=O)C2CC3C=CC2C3)cc1 (configuration not stated)	?	-12%	-14%[10 µM]
COC(=O)/C(=C/c1cccnc1)NC(=O)c1ccccc1	?	-2%	4%[10 µM]
COc1ccc(S(=O)(=O)N(C)CC(=O)Nc2ccc3c(c2)OCO3)cc1	?	-7%	5%
Cc1ccc2occ(/C=N/NC(N)=S)c(=O)c2c1	-11	-13%	-1%[10 µM]
Cc1ccc(-c2noc(CSc3nnc(Cc4ccccc4)n3-c3ccc(Cl)cc3)n2)cc1	-2	16µM*	0%
O=C(Nc1ccncc1)Nc1ccc(F)cc1F	13	35µM*	-4%[1.9 µM]
Cc1ccccc1NS(=O)(=O)c1cc(C(=O)NCc2ccco2)ccc1C	?	-1%	-30%
Cc1cc(-c2nn(-c3ccccc3F)cc2CN2CCN(c3ccccn3)CC2)c(C)s1	.	-27%	-22%
CC(C)Cn1nnnc1S(=O)(=O)CC#N	.	.	7%
Cc1oc(-c2cccc(C(F)(F)F)c2)nc1CN1CCN(c2ccccn2)CC1	.	1%[9.22 µM]	10%[10 µM]
Cc1ccc2cc(N)ccc2n1	.	-16%[9.22 µM]	3%[10 µM]
CCCC(=O)Oc1ccc(N(C(=O)CCC)S(=O)(=O)c2cccs2)cc1	.	-14%	-3%
COc1ccc(/C=N/Nc2cc(C)nc(-n3nc(C)cc3C)n2)cc1	-1	14µM*	-8%[10 µM]
O=C(N1CCOCC1)C1(c2ccccc2)CCCCC1	-105*	-7%	31%
SMILES	PNC inhibitor	HttQ103 aggreg	HTT cytoprotect
c1cncc(-c2noc(-c3cccc4ccccc34)n2)c1	-15	-1%	-36%
CCC(=O)N1CCc2cc(S(=O)(=O)Nc3ccc4c(c3)OCCO4)ccc21	-22	7.9µM*	26%
Cc1ccccc1N=Nc1c(C)[nH]n(C(N)=S)c1=O	-113*	-21%	.
CCOc1ccc(NC(=S)Nc2ccc3nsnc3c2)cc1	1	3.5µM*	.
O=C1C2C3C=CC(C4CC34)C2C(=O)N1CCc1ccccc1 (configuration not stated)	-13	-6%	16%[10 µM]
CC(C)OC(=O)/C(=C/c1cccnc1)NC(=O)c1ccccc1	-92*	1%	-4%[10 µM]
Cc1nn(-c2ccccc2)c(N2CCCC2)c1/C=N/NC(=O)c1ccccc1O	-104*	?	0%[10 µM]
Cc1cc(C)n(-c2ccc(C(=O)Nc3cc(C(F)(F)F)ccc3N3CCOCC3)cc2)n1	-18	7%	10%
CC(C)N(CCc1ccncc1)C(=S)Nc1ccc(F)c(Cl)c1	.	-12%	4%
O=C(O)CCNS(=O)(=O)c1ccc(Oc2ccccc2)cc1	?	-8%	-17%[0.074 µM]
C=CCn1c(NC(=O)c2ccccc2)c(C#N)c2nc3ccccc3nc21	.	.	-25%[10 µM]
COc1ccc2c(c1)c(CC(=O)Nc1ccccc1OC)c(C)n2C(=O)c1ccc(Cl)cc1	?	5%	-9%[10 µM]
CCCn1c(O)c(N=Nc2ccc3ccccc3n2)c2ccccc21	-115*	?	-82%[10 µM]
Cn1c(SCC(=O)Nc2nccs2)nnc1-c1ccco1	12	18%	3%[10 µM]
CC1(C)C(=O)C2(CCCCC2)C(=O)OC1c1cccn1-c1ccc([N+](=O)[O-])cc1 (configuration not stated)	-87*	-6%	5%[10 µM]
